# An excerpt weighted towards active compounds, which were near 2.4% of everything screened.
# SENP8 block-1: human SENP8 protease inhibitors, primary screen, biochemical, fluorescence, Nedd8 protein substrate, uHTS | recombinant SENP8 | inhibition, % at 20 µM | 0.64% of 360,000 active | Sentrin-specific protease 8 (Homo sapiens), Q96LD8; in the data active means inhibition mostly above about 40%, no sharp cut-off; inactive means mostly below about 27%
# Target sequence (Q96LD8 whole entry, looked up): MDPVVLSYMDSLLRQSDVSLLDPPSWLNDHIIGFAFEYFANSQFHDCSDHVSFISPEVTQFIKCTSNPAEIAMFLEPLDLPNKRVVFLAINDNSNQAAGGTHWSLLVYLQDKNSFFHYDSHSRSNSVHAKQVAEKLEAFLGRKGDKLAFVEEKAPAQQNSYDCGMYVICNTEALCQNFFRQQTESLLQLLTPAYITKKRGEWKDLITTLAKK
# SENP6 inh: SENP6 protease inhibitors, primary screen, biochemical, luminescence, uHTS; inhibition, % at 10 µM; AID 2599, 2010; 1.8% of 330,000 active; Recombinant SENP6 catalytic domain, aminoluciferin luminescence;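 active means inhibition above about 50% at the single tested dose, limit read from the data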;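 further: plate controls were DMSO wells with enzyme for no effect and DMSO wells lacking enzyme for full effect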
# SENP7 inh: SENP7 protease inhibitors, primary screen, biochemical, luminescence, uHTS; inhibition, % at 5 µM; recombinant SENP7, Z-RLRGG-aminoluciferin luminescence, 40 min; AID 434973, 2010; 1.5% of 330,000 active;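 active means inhibition above about 50% at the single test dose, limit read from the data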;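 further: plate controls were DMSO with enzyme for no effect and no enzyme buffer wells for full effect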
# Target sequence (Q9BQF6 706-1050 limits assumed): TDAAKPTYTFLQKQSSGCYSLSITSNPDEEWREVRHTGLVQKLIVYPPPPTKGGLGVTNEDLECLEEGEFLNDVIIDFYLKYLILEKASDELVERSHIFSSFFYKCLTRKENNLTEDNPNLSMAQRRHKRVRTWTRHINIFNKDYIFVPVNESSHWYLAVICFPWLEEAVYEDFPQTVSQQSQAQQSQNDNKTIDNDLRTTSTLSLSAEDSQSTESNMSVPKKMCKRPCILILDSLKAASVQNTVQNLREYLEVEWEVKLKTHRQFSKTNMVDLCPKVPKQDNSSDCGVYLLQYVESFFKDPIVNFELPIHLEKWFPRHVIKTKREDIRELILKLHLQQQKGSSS
# Platelet DG rel: inhibitors of platelet dense granule secretion, primary screen, cell-based, MLPCN, human platelets. AID 1663, 2009. 0.22% of 300,000 active. human platelet-rich plasma, SFLLRN dense granule ATP release, luminescence. inhibition, %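 (compounds screened at 7.5 µM in platelet-rich plasma)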;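 active means mean replicate score, as percent of positive control, at or above 50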
# SENP8 block-2: SENP8 protease inhibitors, primary screen, biochemical, luminescence. inhibition, % at 10 µM. purified SENP8, Z-RLRGG-aminoluciferin cleavage. Sentrin-specific protease 8 (Homo sapiens), Q96LD8. 1.2% of 330,000 active; in the data active means inhibition above about 50%
# SENP8 conf: SENP8 protease inhibitors, retest, confirmation, biochemical, luminescence, single concentration. shares compounds with SENP7 inh. Recombinant SENP8, Z-RLRGG-aminoluciferin luminescence, 60 min. inhibition, % at 12.5 µM. 40% of 6,200 active. AID 488912, 2010;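 active means mean inhibition across replicates above about 50%, limit read from the data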
# SENP6 confirm: SENP6 protease inhibitors, confirmation, biochemical, luminescence, single concentration; shares compounds with SENP7 inh; recombinant SENP6, Z-RLRGG-aminoluciferin luminescence; inhibition, % at 12.5 µM; 58% of 6,200 active
# SENP7 conf: SENP7 protease inhibitors, retest, confirmation, biochemical, luminescence, single concentration; AID 488917, 2010; recombinant SENP7, Z-RLRGG-aminoluciferin luminescence, 40 min; shares compounds with SENP7 inh; inhibition, % at 12.5 µM; 69% of 6,200 active
# Casp3 SENP sel: caspase-3 protease inhibitors, confirmation, selectivity assay for SENP inhibitor project, biochemical, single concentration; shares compounds with SENP7 inh; purified caspase-3, Z-DEVD-aminoluciferin luminescence, 60 min; inhibition, % at 12.5 µM; 60% of 6,200 active; AID 488918, 2010;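 active means mean inhibition above about 50%, limit read from the data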;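 further: plate controls were enzyme with DMSO for no effect and wells without caspase-3 for full effect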
# Luc interf: luminescence interference (SENP counter-screen); shares compounds with SENP7 inh; Pre-incubated SENP8/Z-RLRGG-aminoluciferin, luciferase luminescence interference; inhibition, % at 12.5 µM; 39% of 6,200 active; AID 488919;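 active means mean inhibition above about 50% when retested at one dose, limit read from the data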;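 further: plate controls were DMSO wells with completed reaction for no effect and substrate without enzyme for full effect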
# * = called active by the depositor; i = inactive; x = not tested or not shown; ! = not confirmed by another sample.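 How the source made its calls, unless noted: active means mean inhibition above about 50% in the one-dose retest (limit read from the data); inactive means the rest.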
SMILES,SENP8 block-1,SENP6 inh,SENP7 inh,Platelet DG rel,SENP8 block-2,SENP8 conf,SENP6 confirm,SENP7 conf,Casp3 SENP sel,Luc interf
Cc1ccc(C(=O)Nc2ccc3c(c2)OCCO3)cc1,3,73*,82*,9,72*,5,76*,94*,87*,79*
O=C(C[C@@H]1C/C=C/CCCC(=O)O[C@H](c2ccccc2)CNC1=O)N[C@H](CO)Cc1ccccc1,14,-9,8,x,-4,x,x,x,x,x
COc1cc(NC(=O)c2ccc(N3CCCC3=O)cc2)cc(OC)c1,25,70*,72*,x,60*,46,61*,73*,84*,56*
S=c1[nH]nc(COc2ccc(Cl)cc2Cl)n1-c1ccccc1,23,-8,4,-5,-3,x,x,x,x,x
COc1ccc(/C=C2\Oc3cc(OCC(N)=O)ccc3C2=O)cc1OC,-279,9,1,3,-4,x,x,x,x,x
CC(NC(=O)COC(=O)c1cccc(S(=O)(=O)N2CCCC2)c1)c1ccccc1 (configuration not stated),2,7,1,x,5,x,x,x,x,x
CCOc1ccc(/C=N/NC(=O)c2ccc(Cn3cc(Br)cn3)o2)cc1,-48,55*,8,-5,3,22,17,57*,23,50
CCc1ccc(C(=O)COC(=O)c2cccnc2Cl)cc1,-4,93*,94*,3,88*,90*,90*,100*,93*,88*
COc1ccc(-c2cc(=O)n(-c3nc4ccccc4[nH]3)[nH]2)cc1,-64,91*,34,13,87*,-4,92*,101*,96*,54*
CS(=O)(=O)c1cnc2c(-c3ccc(F)cc3)cnn2c1N,-22,-5,3,-2,-7,x,x,x,x,x
O=C(Nc1cccc([N+](=O)[O-])c1)c1cnccn1,1,9,-1,6,-11,x,x,x,x,x
CCCCc1ccc(-c2ccc(Br)cc2)nc1,14,68*,10,-1,58*,30,34,51*,46,40
CCCOc1ccc(C(=O)Nc2cccnc2)cc1,0,70*,69*,3,37,54*,52*,86*,83*,69*
CCOC(=O)c1nc(C)sc1-c1ccnn1S(=O)(=O)c1cccc(Cl)c1,12,-1,-6,-6,2,x,x,x,x,x
COc1ccc(-c2cc(-c3ccc(OC)c(OC)c3)n[nH]2)c(O)c1,16,94*,96*,41,93*,97*,98*,102*,86*,95*
COCCn1c(C)cc(C(=O)CSc2nc3ccccc3s2)c1C,2,54*,-8,5,21,55*,47,80*,43,26
Cc1cc(C)c(S(=O)(=O)c2ccccc2C(C)C)c(=O)[nH]1,-41,x,x,2,x,x,x,x,x,x
CCOc1ccc(OCc2cccc(C(=O)N3CCCCCC3)c2)cc1,13,5,-2,-3,13,x,x,x,x,x
CCOC(=O)C1(C)CCN1C(=O)c1csnn1 (configuration not stated),21,x,x,x,x,x,x,x,x,x
O=C(COC(=O)c1ccc([N+](=O)[O-])s1)Nc1cccc(S(=O)(=O)NC2=NCCCCC2)c1,19,65*,37,-1,61*,80*,87*,45,10,1
Nc1nc(-c2cc3ccccc3o2)cs1,7,71*,39,17,39,52*,53*,81*,56*,12
CC(Sc1ccccc1)C(=O)NCC(c1ccco1)N1CCCCC1 (configuration not stated),4,-20,-4,7,-1,x,x,x,x,x
Cc1ccc(C(=O)c2c3ccc(C(F)(F)F)cc3[n+]([O-])n2CCC(N)=O)cc1,-2,9,-2,-1,-1,x,x,x,x,x
NNc1nc2c(-c3ccc(F)cc3)nnn2c2ccccc12,-440,97*,92*,24,92*,22,81*,71*,78*,31
CC(C)c1ccc(/C=C2\CC/C(=C\C=N\N(C)C)C2=O)cc1,2,-5,9,-7,4,x,x,x,x,x
SMILES,SENP8 block-1,SENP6 inh,SENP7 inh,Platelet DG rel,SENP8 block-2,SENP8 conf,SENP6 confirm,SENP7 conf,Casp3 SENP sel,Luc interf
CCS(=O)(=O)C1=NSC2=NC(=O)/C(=C\c3ccc(OC(=O)c4ccco4)c(OC)c3)C(=N)N21,-8,-6,3,-12,13,x,x,x,x,x
O=C(O)/C=C/C(=O)Nc1ccc2c(c1)C(=O)c1ccccc1C2=O,17,78*,53*,2,47,73*,67*,85*,25,79*
CCOC(=O)c1sc(-c2ccc(Cl)cc2)nc1O,-70,1,5,14,5,x,x,x,x,x
CCc1cc(-c2ccc3c(c2)COc2c4ccccc4nn2-3)on1,-428,81*,48,29,89*,4,89*,94*,70*,20
CC(O)CSc1nc2c(c(=O)[nH]c(=O)n2C)n1Cc1ccccc1Cl (configuration not stated),10,10,6,2,-10,x,x,x,x,x
[O-][N+](=C(c1ccccc1)c1ccccc1)c1ccccc1,18,x,x,x,x,x,x,x,x,x
N#Cc1c(N2CCN(c3ccc(F)cc3)CC2)nc(N)c2c(N)nc3c(c12)CC(=O)N3C1CC1,-328,x,x,x,x,x,x,x,x,x
Cc1ccc(C=C2C(=O)c3ccccc3C2=O)o1,22,97*,95*,30,79*,96*,97*,101*,96*,75*
CCc1ccc(C(=O)COC(=O)c2n[nH]c3ccccc23)cc1,-8,35,74*,1,77*,-16,78*,93*,61*,14
Cn1c(N/N=C/c2c[nH]c3ccccc23)nc2ccccc21,-47,48,7,15,20,x,x,x,x,x

# Compound activity: PubChem BioAssay, several laboratories
